Measured values taken from the supplement of paper PMC8269313.
Counter-ions that a name gives are not always drawn.

Test system: 4T1
Test: % inhibition of 4T1 cell number vs DMSO control; higher = stronger growth inhibition
Conditions: 1 µM, 3 days
Outline: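 4T1-H2B-GFP mouse breast cancer cells (3000 per well, 2% FBS medium) were seeded in 96-well imaging plates on plastic, denuded lung or mCAF1 fibroblast-derived matrix, Matrigel (15 μg/mL) or 0.2% gelatin; edge wells were left unused. After 16 h, kinase inhibitors were added at 1 μM final for 3 days. Plates were formalin-fixed, DAPI-stained and imaged on an INCell Analyzer 2200, and GFP-positive nuclei were counted. Percent inhibition of cell number was calculated relative to DMSO control.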

[1] = substrate: lung fibroblast-derived matrix
[2] = substrate: mCAF1 fibroblast-derived matrix

| Compound | % inhibition of 4T1 cell number (substrate: Matrigel) | % inhibition of 4T1 cell number (substrate: gelatin) | % inhibition of 4T1 cell number [1] | % inhibition of 4T1 cell number [2] | % inhibition of 4T1 cell number (substrate: plastic) |
| --- | --- | --- | --- | --- | --- |
| C[S+]([O-])c1ccc(-c2nc(-c3ccc(F)cc3)c(-c3ccncc3)[nH]2)cc1 (stereo not given) | 28.8% | 44.4% | 99.2% | 14.9% | 23.3% |
| O=C1NC(=O)C(c2c[nH]c3ccccc23)=C1c1c[nH]c2ccccc12 [Bisindolylmaleimide IV] | 24.5% | -65.7% | 47.8% | 17.1% | -20.6% |
| COc1cc2ncnc(Nc3ccc(O)c(Br)c3)c2cc1OC [JAK3 Inhibitor II] | -13.3% | -52.6% | -6.47% | 25.3% | -53.6% |
| N#Cc1c(NC(=O)c2cccc3ccccc23)sc2c1CCCC2 [JNK Inhibitor IX] | 92% | 92.5% | 2.5% | 90.8% | 86.4% |
| c1nc2c(NC3CCCCC3)nc(Nc3ccc(N4CCOCC4)cc3)nc2[nH]1 [Reversine] | 91% | 89.5% | 7.75% | 85.6% | 63.1% |
| NC(=O)c1ccc2nc(-c3ccc(Oc4ccc(Cl)cc4)cc3)[nH]c2c1 [Chk2 Inhibitor II] | -26.7% | -10.9% | 22.1% | 21.5% | -72.4% |
| Fc1ccc(-c2nc3n(c2-c2ccncc2)CCS3)cc1 | 28.9% | 18.4% | -11.4% | 18.8% | 9.54% |
| C[C@@H](N)C1CCC(C(=O)Nc2ccncc2)CC1 (stereo not given in full) | -13.2% | -4.77% | -5.27% | 9.93% | -47.5% |
| COc1cc2ncc(-c3ccccc3)nc2cc1OC | 20.6% | 47% | -16.1% | 27.8% | 39.5% |
| O=C(O)c1ccc2c3c1cccc3c(=O)n1c3ccccc3nc21 | 30.6% | 44.3% | -11.4% | 31.2% | 32.2% |
| CCN(CC)C(=O)c1ccc(Nc2nc(OCC3CCCCC3)c3[nH]cnc3n2)cc1 [Cdk2 Inhibitor IV, NU6140] | -9.76% | -12.1% | -6.34% | 80.5% | 44.3% |
| CS(=O)(=O)c1ccc(-c2nc(-c3ccc(F)cc3)c(-c3ccncc3)[nH]2)cc1 | 37.9% | 63% | -4.16% | 14.7% | 52.9% |
| NC(N)=NCCNS(=O)(=O)c1cccc2cnccc12 [HA 1004, Dihydrochloride] | -14.8% | -0.694% | -2.73% | -8.89% | -48.5% |
| NS(=O)(=O)c1ccc(N=Nc2c(O)[nH]c3ccc(Br)cc23)cc1 [Cdk2 Inhibitor II] | 14.7% | 31.6% | -5.54% | 18.1% | -9.24% |
| Cc1cc(Nc2nc(-c3ccccc3)nc3ccccc23)n[nH]1 [GSK-3 Inhibitor XIII] | -21.7% | -25.8% | -19% | 62.3% | -14.5% |
| CNc1cc2c(Nc3cccc(Br)c3)ncnc2cn1 | -6.51% | -93.8% | 25.4% | 6.09% | -25.5% |
| COc1ccc(COc2ccc(Cc3cnc(N)nc3N)cc2OC)cc1 [cFMS Receptor Tyrosine Kinase Inhibitor] | -15.7% | -87.3% | 2.62% | 11.3% | -59.7% |
| CCCCCCCCCCCCCCCCn1cc[n+](Cc2ccccc2)c1C [eEF-2 Kinase Inhibitor, NH125] | 81.5% | 78.5% | 52.8% | 83.2% | 93.2% |
| CC[n+]1c(/C=C/N(C)c2ccccc2)n(-c2ccccc2)c2ccc(-c3nc4ccccc4s3)cc21 [Akt Inhibitor IV] | 53.2% | 56.7% | -4.76% | 92.1% | 78.2% |
| CN(C)S(=O)(=O)c1ccc2c(c1)/C(=C/c1cc3c([nH]1)CCCC3)C(=O)N2 | -10.2% | 2.33% | -16.4% | -22.1% | -51.8% |
| CSc1nc(-c2ccnc(NC(C)c3ccccc3)c2)c(-c2ccc(F)cc2)[nH]1 (stereo not given) [p38 MAP Kinase Inhibitor III] | -9.55% | -7.6% | 10.6% | 23.1% | -65% |
| Nc1nc(Nc2ccc(S(N)(=O)=O)cc2)nn1C(=S)Nc1c(F)cccc1F [Cdk1/2 Inhibitor III] | 90.1% | 90% | 1.23% | 97.8% | 95.5% |
| O=C(O)C=Cc1cc(Br)c(Br)c(Br)c1Br [Casein Kinase II Inhibitor III, TBCA] | 33.8% | 27.7% | 2.78% | 2.33% | 40.6% |
| Cn1c2ccccc2c2c3c(c4c5ccccc5n(CCC#N)c4c21)CNC3=O | 50.9% | 67.2% | -8.31% | 34.5% | 72.7% |
| COc1cc2ncn(-c3cc(OCc4ccccc4S(C)(=O)=O)c(C#N)s3)c2cc1OC [IKK-3 Inhibitor IX] | -14.6% | -1.27% | 1.67% | 6.5% | -26.7% |
| CO[C@H]1C[C@@H]2CC[C@@H](C)[C@@](O)(O2)C(=O)C(=O)N2CCCC[C@H]2C(=O)O[C@H]([C@H](C)C[C@@H]2CC[C@@H](O)[C@H](OC)C2)CC(=O)[C@H](C)/C=C(\C)[C@@H](O)[C@@H](OC)C(=O)[C@H](C)C[C@H](C)/C=C/C=C/C=C/1C [Rapamycin] | -18.4% | -32% | -0.258% | 23.7% | -50.8% |
| COc1ccc2c(c1)c(C1=C(c3c[nH]c4ccccc34)C(=O)NC1=O)cn2CCCN(C)C | -19.1% | -76.7% | -27.2% | 11.8% | -63.4% |
